The values that follow come from PubChem BioAssay.

In test [1] the target is Cell division control protein 42 homolog (Homo sapiens) (UniProt P60953). The test can be described thus: activated mutant Cdc42 GTP-binding inhibitors, dose response, biochemical, multiplex bead flow cytometry, Bodipy-FL-GTP (AID 1333).
Test [2] has the same target. Nature of the test: wildtype Cdc42 GTP-binding inhibitors, dose response, biochemical, multiplex bead flow cytometry, Bodipy-FL-GTP (AID 1334;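 active = fitted half-maximal concentration within the tested range, moderate curve steepness, significant signal drop, and little compound fluorescence or bead-linkage interference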). Conditions: bead-based flow cytometry, Bodipy-FL-GTP binding to GST-Cdc42; at 100 µM (top of the series) unless noted.
For test [3], the target named is GTPase HRas (Homo sapiens) (UniProt P01112). Nature of the test: inhibitors of GTP binding to wildtype Ras, dose response, biochemical, multiplex bead flow cytometry (AID 1335;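 active = fitted half-maximal concentration within 10 nM to 100 µM, steepness 0.5 to 2, significant signal drop, low assay interference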). To be noted: bead-based flow cytometry, Bodipy-GTP binding to GST-Ras; at 100 µM (top of the series) unless noted. Background: A flow cytometer gives signals particle by particle.
Test [4] has as its system Ras-related protein Rab-7a (dog), GTP binding. The test can be described thus: Rab7 GTP binding inhibitors, potency, dose response, biochemical, wildtype, multiplex bead flow cytometry (AID 1336; call rule not given here).
For test [5], the target named is Ras-related C3 botulinum toxin substrate 1 (Homo sapiens) (UniProt P63000). Nature of the test: wildtype Rac1 GTP binding inhibitors, dose response, biochemical, multiplex bead flow cytometry (AID 1340;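 active = dose curve with midpoint inside tested range, moderate steepness, plateau gap beyond fit error, low compound glow and bead-link interference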). To be noted: GST-Rac1 beads, Bodipy-FL-GTP binding; at 100 µM (top of the series) unless noted.
The target of test [6] is GTPase HRas (Homo sapiens) (UniProt P01112). The test can be described thus: activated Ras mutant GTP binding inhibitors, dose response, biochemical, multiplex bead flow cytometry (AID 1341;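 active = dose-response curve with midpoint inside the tested range, moderate steepness, significant amplitude and little compound fluorescence or bead-attachment interference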;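 also: GST-tagged constitutively activated Ras mutant immobilized on beads and multiplexed with other GTPases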).

For part of these data: Entries with a potency or affinity are not part of this list. Active and inactive are the calls of the source.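 The calls were made as follows, unless noted: active = fitted half-maximal concentration within the tested dose range, moderate curve steepness, a statistically real signal drop, and little compound fluorescence or tag-binding interference; inactive = the rest.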

Sequence of Cell division control protein 42 homolog (Homo sapiens) (P60953 whole entry, looked up): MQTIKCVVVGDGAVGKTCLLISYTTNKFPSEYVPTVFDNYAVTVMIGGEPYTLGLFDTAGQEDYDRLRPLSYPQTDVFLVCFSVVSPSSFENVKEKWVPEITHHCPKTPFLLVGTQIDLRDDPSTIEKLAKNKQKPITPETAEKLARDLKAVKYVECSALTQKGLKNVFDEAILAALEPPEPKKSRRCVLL
Sequence of GTPase HRas (Homo sapiens) (P01112 whole entry, looked up): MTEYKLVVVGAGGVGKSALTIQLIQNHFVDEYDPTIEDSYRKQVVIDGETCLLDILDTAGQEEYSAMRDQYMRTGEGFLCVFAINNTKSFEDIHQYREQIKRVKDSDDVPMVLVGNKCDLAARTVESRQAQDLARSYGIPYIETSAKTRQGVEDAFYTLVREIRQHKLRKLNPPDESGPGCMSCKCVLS

As for `COc1cc2[nH]c(=S)nc(NC3CCCC3)c2cc1OC`, the molecule was classed as inactive in test [1], in test [4] and in test [6]. For the same molecule, the fluorescence, percent of control (lower = inhibition) in test [2] amounted to 25.9%. In test [3], this molecule registered a GTP binding, percent of control of 56.7%. Besides, the GTP binding signal, raw median fluorescence (lower = inhibition) (MCF (arbitrary fluorescence units)) in test [5] worked out at 124.
Take `COc1ccc2nc(/C(C#N)=C\c3ccc(C(=O)O)cc3)[nH]c2c1`: the outcome in test [1], in test [4] and in test [6] was inactive. Besides, the fluorescence, percent of control (lower = inhibition) in test [2] worked out at 31.4%. The GTP binding, percent of control in test [3] turned out to be 72.6%. The GTP binding signal, raw median fluorescence (lower = inhibition) (MCF (arbitrary fluorescence units)) in test [5] was found to be 189.
`COc1ccc(Nc2nc(-c3c(C)nc4ncccn34)cs2)cc1`: the outcome in test [1], in test [4] and in test [6] was inactive. Also, the fluorescence, percent of control (lower = inhibition) in test [2] is 29%. The molecule also displayed a GTP binding, percent of control in test [3] of 66%. For the same molecule, in test [5], the GTP binding signal, raw median fluorescence (lower = inhibition) (MCF (arbitrary fluorescence units)) is 140.
As for `O=C(Nc1ccc(N2CCOCC2)c(Cl)c1)c1ncn[nH]1`, the call in test [1], in test [4] and in test [6] was inactive. Besides, the fluorescence, percent of control (lower = inhibition) in test [2] was found to be 104%. The GTP binding, percent of control in test [3] is 203%. Moreover, in test [5], the GTP binding signal, raw median fluorescence (lower = inhibition) (MCF (arbitrary fluorescence units)) came to 241.
In the case of `O=c1c2c(-c3ccccc3)csc2nc2c3ccccc3c(NCCN3CCOCC3)nn12`, the outcome in test [1], in test [4] and in test [6] was inactive. Also, the fluorescence, percent of control (lower = inhibition) in test [2] worked out at 32.1%. Moreover, the GTP binding, percent of control in test [3] was 66.4%. This molecule also gave a GTP binding signal, raw median fluorescence (lower = inhibition) (MCF (arbitrary fluorescence units)) in test [5] of 168.
With `O=C(C#Cc1ccc(-c2ccccc2)cc1)c1ccc([N+](=O)[O-])cc1`, the outcome in test [1], in test [4] and in test [6] was inactive. The fluorescence, percent of control (lower = inhibition) in test [2] came to 44.5%. In addition, in test [3], the GTP binding, percent of control came out at 196%. This molecule displayed a GTP binding signal, raw median fluorescence (lower = inhibition) (MCF (arbitrary fluorescence units)) in test [5] of 51.8.
For `O=C(CSc1ccccc1)Nc1ccc(C(=O)Nc2cccc(O)c2)cc1`, the outcome in test [1], in test [4] and in test [6] was inactive. For the same molecule, in test [2], the fluorescence, percent of control (lower = inhibition) turned out to be 33.6%. The GTP binding, percent of control in test [3] was 77.9%. Besides, in test [5], the GTP binding signal, raw median fluorescence (lower = inhibition) (MCF (arbitrary fluorescence units)) was 193.
With `COc1cccc(N=Nc2c(N)[nH]n3c(=O)c4c(nc23)CCCC4)c1`, the molecule was called inactive in test [1], in test [4] and in test [6]. Besides, in test [2], the fluorescence, percent of control (lower = inhibition) worked out at 29.6%. Moreover, the GTP binding, percent of control in test [3] was 66.9%. In addition, in test [5], the GTP binding signal, raw median fluorescence (lower = inhibition) (MCF (arbitrary fluorescence units)) came out at 151.
As to `Cc1cccc(C)c1CNc1ncccc1C(=O)O`, the outcome in test [1], in test [4] and in test [6] was inactive. Besides, the fluorescence, percent of control (lower = inhibition) in test [2] was 59%. Besides, the GTP binding, percent of control in test [3] was found to be 215%. In addition, the GTP binding signal, raw median fluorescence (lower = inhibition) (MCF (arbitrary fluorescence units)) in test [5] was determined as 56.4.
Turning to `Cc1ccc(C)c(NC(=S)NNC(=O)c2cc3c(s2)CCC(C)C3)c1` (stereo not given), the result in test [1], in test [4] and in test [6] was inactive. In addition, in test [2], the fluorescence, percent of control (lower = inhibition) was determined as 49.9%. The same molecule displayed a GTP binding, percent of control in test [3] of 67.1%. This molecule also had a GTP binding signal, raw median fluorescence (lower = inhibition) (MCF (arbitrary fluorescence units)) in test [5] of 176.
Regarding `CCOC(=O)c1c(-c2ccc(C)cc2)csc1NC(=O)/C(C#N)=C/c1ccc(O)c(OC)c1`, the call in test [1], in test [4] and in test [6] was inactive. Further, the fluorescence, percent of control (lower = inhibition) in test [2] was found to be 87.8%. Further, in test [3], the GTP binding, percent of control came to 99.4%. The molecule also yielded a GTP binding signal, raw median fluorescence (lower = inhibition) (MCF (arbitrary fluorescence units)) in test [5] of 226.
For `COc1ccc(-c2nnc(CSc3nc4ccccc4c(=O)n3C)o2)cc1OC`, the outcome in test [1], in test [4] and in test [6] was inactive. The fluorescence, percent of control (lower = inhibition) in test [2] was 39.2%. The same molecule came in with a GTP binding, percent of control in test [3] of 87.3%. Further, in test [5], the GTP binding signal, raw median fluorescence (lower = inhibition) (MCF (arbitrary fluorescence units)) amounted to 320.
Consider `COc1cc(/C=N/Nc2nc(C)nc3c2cnn3-c2ccccc2)ccc1O`, for which the molecule was called inactive in test [1], in test [4] and in test [6]. Further, in test [2], the fluorescence, percent of control (lower = inhibition) amounted to 87.1%. The GTP binding, percent of control in test [3] was 128%. Moreover, in test [5], the GTP binding signal, raw median fluorescence (lower = inhibition) (MCF (arbitrary fluorescence units)) was 241.
`Cc1cc(OCCSc2nc3ccccc3n2CC(=O)O)ccc1Cl`: the call in test [1], in test [4] and in test [6] was inactive. In addition, in test [2], the fluorescence, percent of control (lower = inhibition) was 58.4%. For the same molecule, the GTP binding, percent of control in test [3] worked out at 85.5%. In test [5], the GTP binding signal, raw median fluorescence (lower = inhibition) (MCF (arbitrary fluorescence units)) stood at 29.6.
Regarding `Cc1ccc(C(C)C)c(OCCn2cc(C(=O)O)c3ccccc32)c1`, the molecule was classed as inactive in test [1], in test [4] and in test [6]. Further, the fluorescence, percent of control (lower = inhibition) in test [2] amounted to 66.7%. This molecule came in with a GTP binding, percent of control in test [3] of 86.3%. In test [5], this molecule returned a GTP binding signal, raw median fluorescence (lower = inhibition) (MCF (arbitrary fluorescence units)) of 44.5.
